Screening results as filed in PubChem BioAssay.
Hits are enriched below; roughly 4.3% of the tested compounds scored in any of these assays.
GLP1R inv ag: GLP-1 receptor (human) inverse agonism | HEK293 GLP-1R CRE-luciferase, luminescence, 24 h; GLP-1R form is constitutively active | Potency, µM (top dose mostly 38.3 µM), without a hit: at the top dose activity change, negative = inhibition, actives largely listed as inhibitors | P43220 | hit rate 1.6% among 410,000 | AID 624417; further: potency means the concentration at half of the fitted maximal effect; on the % scale 0 is the no-effect control and ±100 the full control effect; nearly all actives have a fitted effect of over 55% in size
Target sequence (P43220 whole entry, looked up): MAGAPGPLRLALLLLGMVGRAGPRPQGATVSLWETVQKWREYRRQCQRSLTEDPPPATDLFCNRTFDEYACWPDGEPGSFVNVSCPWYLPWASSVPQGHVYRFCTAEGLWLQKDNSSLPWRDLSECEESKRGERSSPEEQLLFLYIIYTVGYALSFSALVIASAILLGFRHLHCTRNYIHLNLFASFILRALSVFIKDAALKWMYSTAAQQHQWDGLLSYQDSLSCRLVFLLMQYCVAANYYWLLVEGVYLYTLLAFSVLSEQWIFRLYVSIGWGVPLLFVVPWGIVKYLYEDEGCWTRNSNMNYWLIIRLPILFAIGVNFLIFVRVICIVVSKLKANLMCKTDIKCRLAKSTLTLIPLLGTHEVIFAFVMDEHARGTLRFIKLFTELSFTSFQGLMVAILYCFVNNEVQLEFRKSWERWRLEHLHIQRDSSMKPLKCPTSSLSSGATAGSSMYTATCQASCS
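Using stably transfected HEK293 (constitutively active GLP-1R, cAMP-luciferase reporter), compounds were incubated 24 hr and luciferase measured by luminescence.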
DRD3 antagonist: blocks the human D3 dopamine receptor; D3R cells, DiscoveRx beta-arrestin luminescence, antagonist mode; active compounds read low; max response, negative = inhibition, %; hit rate 2.5% among 360,000; AID 652054; in the data active means max response below about -50%; inconclusive means no clear call, values can overlap the other calls; further: on the % scale 0 is the no-effect control and ±100 the full control effect
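Cells plated overnight at 1500 cells/well, then exposed to library compounds with dopamine controls for 90 minutes at 37 degrees C. DiscoveRx reagent added for 30–60 minutes at room temperature; luminescence read, quantitative HTS format.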
D3 ag: agonists of human D3 dopamine receptor; D3R DiscoveRx beta-arrestin cells, luminescence, 90 min; max activation, %; hit rate 0.58% among 410,000; AID 652048; in the data active means max activation above about 30%; further: 0% is about no effect
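Cells at 1500/well, incubated overnight, then treated with pinned compounds (dopamine as control) for 90 min at 37 degrees C. DiscoveRx reagent added for 30 - 60 minutes at room temperature; luminescence read.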
GLP1R ag: activates the human GLP-1 receptor; HEK293 GLP-1R CRE-luciferase, luminescence, 4-6 h; cells express a hypersensitive GLP-1R form; Potency, µM (highest dose often 45.6 µM), without a hit: at the highest dose activation, usual class: activators; hit rate 0.007% among 380,000; further: potency means the concentration at half of the fitted maximal effect; % of control where 0% means no effect
The depositor's hits bear a star; ? = inconclusive; / = no result shown. Unless noted, the call rests on the fitted dose curve; in most records, active means well fitted curve in the direction sought with a large enough effect; inconclusive means small, poorly fitted or top-dose-only effect, or another doubt; inactive means no such curve, though single readings can be large; an effect the other way counts as inactive or inconclusive.

SMILES	GLP1R inv ag	DRD3 antagonist	D3 ag	GLP1R ag
Cc1cc(/C=C2/SC(=S)N(c3cccc(C(F)(F)F)c3)C2=O)c(C)n1-c1cccnc1	5µM*	0	-4	6%
Fc1cc(F)cc(-c2c(-c3ccccc3)ncc3ccc(F)cc23)c1	?	-19	-16	16%
Cc1ccc2nc(Cl)c3cc(C(=O)NCCCN4CCCC4)sc3c2c1	?	-59*	-11	21%
C/C(=N\Nc1ccc(F)cc1F)c1ccc(Br)s1	13µM*	20	-10	15%
COc1ccc(NC(=O)C2CCC(C)(C(=O)O)C2(C)C)cc1 (centres undefined)	2%	-55*	5	-2%
Cc1ccsc1C(=O)C1CCCN(Cc2cccn2-c2ccc(Cl)cn2)C1 (centres undefined)	?	-67*	-12	-6%
Cc1cccc(C)c1OCc1cc(C(=O)NCC2CCCCC2)no1	6%	2	1	4%
CNC(=O)N(O)C1N(NC(=O)Nc2ccccc2)C(=S)SC1(C)C (centres undefined)	-15%	-10	-9	12%
CCCN1C(=O)NC2(O)C(=O)c3ccccc3C12O (centres undefined)	2%	2	0	2%
Cc1nc(-c2ccc(Cl)cc2)sc1CCNC(=O)C(=O)Nc1ccccc1C#N	7%	/	2	/
CN1CCN(c2ncnc3scc(-c4ccccc4Cl)c23)CC1	1.4µM*	?	-3	-4%
CC(C)c1ccc(NC(=O)Nc2nc(C(N)C(C)C)cs2)cc1 (centres undefined)	?	-54*	43*	-7%
Cc1ccc(CNC(=O)c2c(-c3ccccc3)sc3ccccc23)o1	5µM*	54	27	9%
Cc1ccc(C(=O)Nc2nnc(-c3ccco3)o2)cc1	?	-19	-6	-28%
CCc1ccc(OCC2c3cc(OC)c(OC)cc3CCN2C(=O)Cc2ccc(OC)c(OC)c2)cc1 (centres undefined)	?	/	6	14%
COc1ccc(C)cc1-n1c(SCC(=O)NCc2ccco2)nc2c([nH]c3ccccc32)c1=O	?	/	-14	/
COc1ccc(/C=C/C(=O)c2ccc(Cl)s2)cc1O	?	-72*	-8	-17%
Cc1ccccc1CNC(=O)c1ccc(CN2CC(=O)N3CCCCC3C2=O)cc1 (centres undefined)	11%	/	16	/
CC(=O)Nc1ccc(S(=O)(=O)Nc2nc3ccc([N+](=O)[O-])cc3s2)cc1	9%	-12	4	10%
Cc1ccc(Nc2c(-c3ccc(C)cc3)nc3c(C)cccn23)cc1	10µM*	/	3	/
Cc1[nH]n(-c2ccccc2)c(=O)c1C(c1cccc([N+](=O)[O-])c1O)c1c(C)[nH]n(-c2ccccc2)c1=O	0%	-70*	-11	-2%
COc1ccc([C@H]2CC(=O)C=C(c3cc(C)ccc3OC)C2)cc1	-8%	-58*	-9	19%
O=[N+]([O-])c1ccc(NC2CCN(Cc3ccccc3)CC2)c([N+](=O)[O-])c1	?	-62*	-4	9%
Cc1ccc(SCCNC(=O)CN(c2ccccc2)S(=O)(=O)N(C)C)cc1	-22%	/	4	-2%
CCOc1ccccc1N=C1SC(CC(=O)Nc2ccc(OC)cc2OC)C(=O)N1CCC1=CCCCC1 (centres undefined)	2.8µM*	4	1	0%
SMILES	GLP1R inv ag	DRD3 antagonist	D3 ag	GLP1R ag
COc1cccc(NC(=O)C(=O)NCCc2csc(-c3ccc(C)cc3)n2)c1	17%	/	11	/
Cc1nn(C(C)(C)C)c(OC(=O)c2ccc3c(c2)OCO3)c1Sc1ccccc1	4.5µM*	-22	-14	-5%
CN(CC(=O)Nc1cc(S(=O)(=O)N2CCCC2)ccc1Cl)Cc1ccc2c(c1)OCO2	?	-28	-19	23%
O=C(O)c1ccc(CSc2nc3ccccc3[nH]2)cc1	18%	4	3	-7%
Cc1cc(C)c2c(=O)cc(C(=O)Nc3ccc(S(=O)(=O)Nc4onc(C)c4C)cc3)oc2c1	16%	/	-21	/
COCC(=O)N1CCCC(C)(C(=O)Nc2cccc(Oc3ccccc3)c2)C1 (centres undefined)	26%	-20	49*	-4%
COc1ccc2c(c1)c1c(c(=O)n(-c3cccc(Cl)c3)c(=O)n1C)n2C	1%	/	-7	-2%
Cc1cccc(-c2cc3nc(C)cc(NCCCN(C)C)n3n2)c1	0%	?	-8	-4%
O=c1cc(CN2CCN(C/C=C/c3ccccc3)CC2)c2cc(O)c(-c3ccccc3)cc2o1	-10%	-8	-7	-4%
CCc1ccc(NC(=O)Cn2c(=O)n(Cc3ccco3)c(=O)c3cccnc32)cc1	-9%	/	-19	/
CCOC(=O)c1ccccc1NC(=O)CN1C(=O)CC(c2ccccc2)Sc2ccccc21 (centres undefined)	10µM*	/	6	17%
CC(=O)Oc1ccc(C(=C2CCCCC2)c2ccc(OC(C)=O)cc2)cc1	/	/	2	-5%
Fc1ccc(-c2nnc(NC3=NCCCCC3)o2)cc1	1µM*	-15	-2	-60%
CCN(CC)CCNC(=O)c1c(C)[nH]c(/C=C2\C(=O)Nc3ccc(F)cc32)c1C	/	/	-16	-11%
COc1cccc(C=NCC(C)N=Cc2cccc(OC)c2O)c1O (centres undefined)	0%	-103*	-10	3%
CCCN1CCN(c2cc3c(cc2F)c(=O)c(S(=O)(=O)c2ccc(CC)cc2)cn3CC)CC1	?	/	-17	/
CS(=O)(=O)N(CC(=O)NCC1CCCO1)c1cc(Cl)cc(Cl)c1 (centres undefined)	-6%	-97*	2	1%
COc1cccc(CN(C)C(=O)c2cc(-c3ccc(OC)c(OC)c3)nc3ccccc23)c1	-30%	39	34*	24%
S=C1SCN(Cc2ccccn2)CN1Cc1ccco1	?	-62*	-20	1%
CCCCn1c(=N)n(CC(O)COc2ccccc2)c2ccccc21 (centres undefined)	8.9µM*	57	0	2%
Cc1ccc(C)c(S(=O)(=O)/N=C(/Nc2ccccc2)c2ccccc2)c1	10µM*	-4	-13	12%
CCN(CC)CCNC(=O)c1ccc(NC(=O)COc2ccc3c(c2)CCC3)cc1	4.5µM*	-12	-14	7%
COc1ccccc1N1CCN(S(=O)(=O)c2cc(C)sc2C)CC1	10µM*	-15	-1	-5%
Cc1[nH]n(-c2ccccc2)c(=O)c1C1(C(F)(F)F)C(=O)N(c2ccc(F)cc2)C2=C1C(=O)CC(C)(C)C2 (centres undefined)	4%	-71*	0	-5%
CCOc1ccc(NC(=O)Cn2nc(CC)n3c(cc4sccc43)c2=O)cc1	12%	/	3	/
